Experimental data published in PubChem BioAssay AID887 (National Center for Advancing Translational Sciences (NCATS), 2007).
Where “and” joins values, the source holds several entries; their conditions need not be identical. Equal entries are not always repeated. The whole screen tested about 74,000 compounds, of which about 1,100 (1.5%) were called active. Inconclusive results (about 5%) are left out. Many of the other results were omitted from the sample, so actives are more common in it than they were. Unmarked numbers belong to inactive results. Calls come from the whole dose curve; as a rule, active = well fitted inhibition curve with a large enough effect; inconclusive = small, poorly fitted or top-dose-only effect; inactive = no such curve, though single readings can be large or run the other way. Non-standard residues stand in square brackets, D forms with d. Residues, ends and D or L forms follow the SMILES beside them. Groups on a side chain read outwards from the residue. *: point of attachment. X2 = CCC(C)C(N)C1=NC(C(=O)*)CS1; Orn = NCCC[CH](N)C(=O)O

target: Polyunsaturated fatty acid lipoxygenase ALOX15 (Homo sapiens) (UniProt P16050); assay: qHTS Assay for Inhibitors of 15-hLO (15-human lipoxygenase); settings: purified 15hLO-1, xylenol orange hydroperoxide absorbance; series mostly up to 57.1 µM; activity change, negative = inhibition: at the top concentration; note: nearly all actives have a fitted effect of over 55% in size
Procedure, shortened: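 Quantitative HTS in 25 mM Hepes pH 7.5 containing 0.01% Triton X-100: human 15hLO-1 at 40 nM, arachidonic acid at 50 uM, 6 min turnover. Product quantified via ferrous oxidation/xylenol orange, 573:405 nm absorbance ratio.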
% is set by controls: 0 for no effect and ±100 for the full control effect; potency is the fitted concentration of half-maximal effect.

Polyunsaturated fatty acid lipoxygenase ALOX15 (Homo sapiens), sequence (P16050 whole entry, looked up): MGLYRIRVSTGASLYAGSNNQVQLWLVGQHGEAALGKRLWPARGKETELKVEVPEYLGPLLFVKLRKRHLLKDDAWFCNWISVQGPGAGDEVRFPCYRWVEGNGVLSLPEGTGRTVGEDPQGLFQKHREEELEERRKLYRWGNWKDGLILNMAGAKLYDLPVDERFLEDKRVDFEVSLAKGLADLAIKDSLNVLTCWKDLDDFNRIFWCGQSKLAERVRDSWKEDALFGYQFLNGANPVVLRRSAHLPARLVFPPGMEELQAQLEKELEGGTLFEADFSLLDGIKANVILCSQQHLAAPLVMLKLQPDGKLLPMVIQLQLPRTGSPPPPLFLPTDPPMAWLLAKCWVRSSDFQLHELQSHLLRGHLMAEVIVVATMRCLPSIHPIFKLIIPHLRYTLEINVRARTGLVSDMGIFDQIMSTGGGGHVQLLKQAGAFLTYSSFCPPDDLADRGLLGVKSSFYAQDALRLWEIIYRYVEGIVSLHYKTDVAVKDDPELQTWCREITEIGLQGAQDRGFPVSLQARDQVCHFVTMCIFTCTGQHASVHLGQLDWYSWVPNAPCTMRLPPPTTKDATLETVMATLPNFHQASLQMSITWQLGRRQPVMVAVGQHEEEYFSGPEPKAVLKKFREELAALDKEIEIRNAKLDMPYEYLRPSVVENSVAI

SMILES | activity change, negative = inhibition | Potency
O=C(CSc1nc2[nH]ncc2c(=O)n1-c1ccccc1)N1CCCc2ccccc21 |  | 15.8 µM (active)
CCOc1ccc2nc(N3CCCN(C(=O)Nc4ccccc4C)CC3)c(C#N)cc2c1 | -9.41% | 
O=C1[C@H]2[C@H]3[C@H](O)[C@H](O)C/C(=N/OCc4ccccc4)[C@H]3CC[C@@H]2C(=O)N1Cc1ccccc1 | 6.17% [at 11.4 µM] | 
CCC(=O)Nc1sc(C(=O)N2CCCCC2)c(C)c1C#N | -0.853% | 
CC1(C)C=CC(=O)[C@]2(C)C1CC(=O)[C@]1(C)C2CC[C@@]2(C)C(c3ccoc3)OC(=O)C3OC321 (some centres undefined) | -3.65% | 
CC(C)=CC1C(C(=O)O)C1(C)C (centres undefined) | -4.04% | 
Cc1ccc2nc(CC(=O)c3ccc4ccccc4c3)c(=O)[nH]c2c1 | -4.04% [at 11.4 µM] | 
COC(=O)CSC1=C(C#N)C(c2ccccc2OC)C(C(=O)OC)C(=O)N1 (centres undefined) | -4.29% [at 11.4 µM] | 
C[C@@H]1/C=C\CC(=O)OC[C@H]2O[C@@H](C=C[C@@H]2O)[C@H](C)/C=C\CC(=O)OC[C@H]2O[C@H]1C=C[C@@H]2O | 5.92% [at 11.4 µM] | 
COC1[C@H](OC(N)=O)C(O)[C@H](Oc2ccc3c(O)c(NC(=O)c4ccc(O)c(CC=C(C)C)c4)c(=O)oc3c2C)OC1(C)C (some centres undefined) | -28.3% | 
C=CC(=O)c1ccc2ccccc2c1 |  | 12.6 µM (active)
CC1(C)SC2C(NC(=O)COc3ccccc3)C(=O)N2C1C(=O)O (centres undefined) | -9.13% | 
Cc1cc(C(=O)Nc2c(C)n(C)n(-c3ccccc3)c2=O)cs1 |  | 1.58 µM (active)
CC1CC[C@@]23CCC4(C)[C@@]5(C)CCC6C(C)(C)C(O)CC[C@@]6(C)C5C=C[C@@]4(OC2=O)C3C1C (some centres undefined) | -8.3% | 
CC(=O)N1CCC2(CC1)CCN(c1ccncc1)CC2 | 5.31% | 
COc1ccc(CC(=O)Nc2ccc(-c3nnc(-c4ccccc4)o3)cc2)cc1 | -7.27% | 
O=C(O)C(O)[C@@](O)(Cc1ccc(O)cc1)C(=O)O (some centres undefined) | -7.52% | 
Cc1c(O)cc(O)c2c(=O)c(-c3ccc(O)cc3)coc12 | 6.83% | 
O=C(NCc1ccccn1)c1cc2ccccc2oc1=O | 4.58% | 
O=C(Nc1cc(N2CCOCC2)ncn1)NC1(C(F)(F)F)Oc2ccc(Cl)cc2O1 (centres undefined) |  | 5.01 µM (active)
COC(=O)[C@@H]1CC[C@H](C)[C@@H](c2ccc(C)cc2)N1C(=O)c1ccc(/C=N\O[C@@H](C)c2cn([C@H](CO)Cc3ccccc3)nn2)cc1 | -7.8% [at 11.4 µM] and 0.419% [at 11.4 µM] | 
CCCSC1=C(C#N)C(c2ccccc2C)C(C(=O)OC)C(=O)N1 (centres undefined) |  | 12.6 µM (active)

SMILES | activity change, negative = inhibition | Potency
O=C(O)c1ccc(Cl)c(S(=O)(=O)Nc2ccccc2Cl)c1 | -1.82% | 
CC1OC(OCC2OC(Oc3c(-c4ccc(O)c(O)c4)oc4cc(O)cc(O)c4c3=O)C(O)C(O)C2O)[C@@H](O)C(O)C1O (some centres undefined) | 4.76% | 
Cc1cccc(C)c1NC(=O)CCCSc1nnc(-c2ccco2)n1-c1ccccc1 | 9.58% | 
NC1(C(=O)OCc2ccccc2)CCCC1 | -11.8% [at 11.4 µM] | 
O=C1C[C@@H](O)[C@@H](O)[C@H]2[C@@H]3C(=O)N(Cc4ccc5c(c4)OCO5)C(=O)[C@@H]3CC[C@H]12 | 6.76% [at 11.4 µM] and -0.286% [at 11.4 µM] | 
COc1ccc(-c2nnc(SC(C)C#N)o2)cc1 (centres undefined) | 1.19% | 
COc1ccccc1C(=O)n1nc(-c2ccccc2)nc1N |  | 12.6 µM (active)
Cc1ccc(-c2nc(CS(=O)CC(=O)N3CCN(c4ncccn4)CC3)c(C)o2)cc1 (centres undefined) | -6.88% | 
Cc1cccc(Br)c1 | 1.29% | 
CCC(C)C(N)C1=NC(C(=O)NC(CC(C)C)C(=O)NC(CCC(=O)O)C(=O)NC(C(=O)NCCCCC2NC(=O)C(CC(N)=O)NC(=O)C(CC(=O)O)NC(=O)C(Cc3cnc[nH]3)NC(=O)C(Cc3ccccc3)NC(=O)C(C(C)CC)NC(=O)C(CCCN)NC2=O)C(C)CC)CS1 (stereo not drawn) (cyclo(DNK([Ile-Glu-Leu-X2])[Orn]IFH); configuration not given here) | -2.63% | 
COC(=O)C1=C(C)N(Cc2ccccc2)C2=C3C(=O)N(c4ccccc4)C(=O)C3[C@@](O)(C(=O)OC)C(=O)N2C1c1ccccc1 (some centres undefined) | 4.96% [at 11.4 µM] and 4.92% [at 11.4 µM] | 
CC1C(O)CC2C(C(=O)O)=CO[C@@H](O[C@H]3OC(CO)C(O)C(O)C3O)C21 (some centres undefined) | 9% | 
Oc1cc(O)c2c(c1)OC(c1ccc(O)c(O)c1)C(O)C2 (centres undefined) |  | 12.6 µM (active)
COC(=O)c1ccc2c(=O)n(CC3CCCO3)c(=S)[nH]c2c1 (centres undefined) | -3.04% | 
COc1ccc(-c2n[nH]c(C)c2-c2ccc(OC)c(OC)c2)c(O)c1 | -23.3% | 
CC(=O)OCC(=O)[C@@]1(O)CCC2C3CCC4=CC(=O)CC[C@@]4(C)[C@]3(F)C(O)C[C@]21C (some centres undefined) | -0.0872% | 
CCCCn1c(SCC(=O)NCC2CCCO2)nc2ccc(N3CCOCC3)cc2c1=O (centres undefined) |  | 12.6 µM (active)
CCOC(=O)[C@]1(C(/C=C/c2ccco2)NC(=O)OC)CCCC1=O (some centres undefined) | 5.21% [at 11.4 µM] | 
C/C(CCN1CCCCc2nc(C)c(C)cc21)=N\O[C@@H](C)c1cn([C@@H]2COC[C@@H]2O)nn1 | 3.97% [at 11.4 µM] | 
C=CCn1c(=O)c2ccccc2n2c(SCC(=O)N3CCCc4ccccc43)nnc12 | -27.3% | 
O=C(OCc1cc2ccccc2[nH]c1=O)c1cccnc1 | -1.72% | 
COc1ccc(C(=O)n2nc(-c3ccc(C)cc3)nc2N)cc1OC | 8.21% | 
